Assay results taken from PubChem BioAssay AID1259415 (National Center for Advancing Translational Sciences (NCATS), 2018).
Screen size: about 410,000 compounds; about 18,000 (4.4%) were called active. About 7% were inconclusive and are not listed. The sample as a whole holds a higher share of actives than the screen did. Unmarked numbers belong to inactive results. Rule as the data show it: active = activity change below about -60%; inconclusive = no clear call, values can overlap the other calls; inactive = above about -39%.

Assay: qHTS Assay for inhibitors of the human cytomegalovirus (HCMV)
Settings: HFF cells, HCMV-luciferase reporter, 72 h; at 57.5 µM; stronger effect = lower value
In short: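 Luciferase read-out from HCMV-luciferase-infected HFFs (MOI 1 PFU/cell) 72 h post infection at 37C; compounds added after 16 h cell attachment; activity normalized between buffer-only basal and Salinomycin (10uM) inhibitor controls.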
% is scaled to controls: 0 for no effect and ±100 for the full control effect.

Compound | activity change, negative = inhibition
O=C(CN(c1ccc2c(c1)OCCO2)S(=O)(=O)c1ccccc1)Nc1ccc2c(c1)OCO2 | -86.6% (active)
O=C(COc1ccccc1)N1CCN=C1SCc1cccc(F)c1 | -11.8%
CC(C)C(C(=O)NC(C)(C)CC(C)(C)C)N1C(=O)C(=O)c2ccccc21 (stereo not given) | 229%
O=C(CCNC(=O)c1ccc(Cl)cc1)NC1CCCc2ccccc21 (stereo not given) | -82% (active)
Cc1cccc(NC(=O)Cn2cc(S(=O)(=O)Cc3ccccc3Cl)c3ccccc32)c1 | 0%
Cn1cnc2c1c(=O)n(Cc1ccccc1C#N)c(=O)n2C | -66.7% (active)
N#C/C(=C(\O)CCl)c1nnc2n1CCCCC2 | -20.4%
COc1cc(OC)cc(C(=O)Nc2cc3nn(-c4ccccc4)nc3cc2Cl)c1 | 99.1%
CCc1ccc(CNC(=O)c2ccc(CS(=O)c3ccc(Br)cc3)o2)cc1 (stereo not given) | 10.6%
Cc1cc(C)c(NC(=O)CN2C(=O)c3cccnc3Oc3ccc(Cl)cc32)c(C)c1 | 0%
Cc1ccc(NS(=O)(=O)c2ccc3c(c2)CC(=O)N3)cc1Cl | 7.34%
CC(=O)Nc1ccc(NC(=O)CCCNC(=O)c2ccc(Cl)cc2)cc1 | -21.3%
Cc1cc(C)n(CC(C)NCc2c(C(=O)N3CCOCC3)nc3c(C)cccn23)n1 (stereo not given) | 16%
COc1ccc(N2C(=O)C(CC(=O)Nc3ccccc3)N(Cc3ccc(OC)c(OC)c3)C2=O)cc1 (stereo not given) | 38.3%
COc1ccc2c(c1)C(c1cccs1)=NNC(c1cccnc1)=N2 | -22.6%
CC1COC2C(O1)N(S(C)(=O)=O)CCN2S(C)(=O)=O (stereo not given) | 17.4%
COc1ccc(N=CN2c3ccccc3-n3cccc3C2CCc2ccccc2)cc1 (stereo not given) | 29.9%
c1ccc2c(c1)C(=NC1CCCCC1)NC2=NC1CCCCC1 | -38.8%
CCCN1C(=O)COCc2cc(-c3cccc(CO)c3)ccc21 | 6.92%
O=[N+]([O-])/C=C/c1ccc2c(ccn2Cc2ccccc2)c1 | -98% (active)

Compound | activity change, negative = inhibition
CS(=O)(=O)N1CCc2nc(-c3ccccc3)sc2C1 | 154%
NC(=O)CSc1nc2c(oc3ccccc32)c(=O)n1Cc1ccccc1 | -22.4%
COc1cc(CN(C(=O)c2ccccc2Br)c2ccccn2)cc(OC)c1OC | -1.41%
CN(Cc1ccccc1)c1ncnc2onc(-c3ccc(F)cc3)c12 | -33.7%
CCCCC(O)(CCCC)C(=O)NN(C(=O)CCl)c1ccccc1 | -94.6% (active)
[O-][N+]12CCCCC1CCCC2CO (stereo not given) | -29%
O=c1nc(N2CCOCC2)nc2n1CCO2 | -26.3%
Cc1ccc(-n2c(SCC(=O)NCCC3=CCCCC3)nc3n[nH]c(C)c3c2=N)cc1Cl | -93.6% (active)
Cc1cccc(NC(=O)C2CCCN2S(=O)(=O)c2cccc3nsnc23)c1C (stereo not given) | 31.6%
CCn1c(CNC(=O)c2ccccc2)nnc1SCC(=O)N1CCN(c2ccccc2)CC1 | -25.6%
OCCN1CCN(C(=S)c2ccc(-c3ccccc3)cc2)CC1 | -79.4% (active)
O=C(Nc1nc2ccc(F)cc2s1)c1nc(SCc2ccccc2F)ncc1Cl | 7.44%
Cc1cccc(NC(=O)N2CCCCCC2)c1C | 57.9%
O=C(CSc1ncnc2sccc12)NC1CCS(=O)(=O)C1 (stereo not given) | -22.5%
O=C(c1ccccc1F)N1CCC(c2nc3c(nnn3Cc3cccc(F)c3)c(=O)[nH]2)CC1 | 67.9%
CC(=O)N1c2ccc(S(=O)(=O)N3CCCC(C(=O)NCc4ccc(Cl)cc4)C3)cc2CC1C (stereo not given) | -75.8% (active)
CCOC(=O)C1C(=O)NCC1c1ccccc1 (stereo not given) | 25.9%
CCCCCCCC(=O)NC(Nc1ccccc1OC)C(Cl)(Cl)Cl (stereo not given) | -23.2%
Cc1cc(C)cc(-n2c(SCC(=O)NCC3CCCO3)nc3c([nH]c4ccccc43)c2=O)c1 (stereo not given) | 10.8%
CCOc1ccccc1NC(=O)CSc1ncc(S(=O)(=O)c2ccc(C(C)(C)C)cc2)c(=O)[nH]1 | -2.52%

Compound | activity change, negative = inhibition
O=C(Nc1ccc(C(=O)OCc2cc(=O)n3nc(C4CC4)sc3n2)cc1)c1ccc(F)cc1 | 7.95%
COc1ccc(NC(=O)c2sc3nc(-c4cc5cccc(OC)c5oc4=O)[nH]c(=O)c3c2C)cc1 | -14.2%
CC1=C(C)CC(C(=O)NNC(=O)c2ccccc2O)C(C(=O)O)C1 (stereo not given) | -89.9% (active)
CC(=O)N1c2ccccc2CC1C(=O)N1CCN(c2ccc(F)cc2)CC1 (stereo not given) | 16.1%
COc1ccc(C(=O)N2CCCC(C(=O)c3ccccc3OC)C2)cc1OC (stereo not given) | -10.3%
COCCNC(=S)N/N=C/c1c(C)[nH]c2ccccc12 | -68.5% (active)
CCN(CC)c1ccc(C(=O)NNC(=O)CCc2nc3ccccc3c(=O)[nH]2)cc1 | -64.9% (active)
O=C(Cc1ccccc1)Nc1sc2c(c1C(=O)Nc1ccc(Br)cc1)CCC2 | 5.03%
CCOc1ccc(NC(=O)c2cc(C)nc3ccccc23)cc1 | -60.4% (active)
COC(=O)C(O)(c1ccc(NC(=O)c2ccco2)c(OC)c1)C(F)(F)F (stereo not given) | 14.6%
CC1CCCN(c2csc3ccc(F)cc3c2=O)C1 (stereo not given) | 20.9%
COc1ccc2c(Sc3ccc(C)cc3)c(C(=O)NC(C)c3ccccc3)[nH]c2c1 (stereo not given) | -4.72%
Cc1ccc2oc3c(c(=O)c2c1)C(c1ccc([N+](=O)[O-])cc1)N(CCCN1CCOCC1)C3=O (stereo not given) | 40.9%
O=S(=O)(c1ccc(Cl)s1)N1CCC2(CC1)OCCO2 | -18.3%
C[C@@H]1CC[C@@]2(OC1)O[C@H]1C[C@H]3[C@@H]4CC=C5C[C@@H](O)[C@H](O)C[C@]5(C)C4CC[C@]3(C)[C@H]1[C@@H]2C (stereo not given in full) | -70.9% (active)
COc1cccc(NC(=O)c2ccc3nc(CCc4ccccc4)oc3c2)c1 | 41.2%
CC1CN(C(=O)c2ccc3c(c2)OCO3)OC(c2ccccc2)O1 (stereo not given) | 26.2%
Cc1nn(-c2nc(-c3ccccc3)cc(C(F)(F)F)n2)c(C)c1Cl | -14.9%
Cc1ccccc1-c1nc2scc(CCNC(=O)C(=O)Nc3ccc(F)cc3F)n2n1 | 2.08%
CCOC(=O)CNC(=O)/C=C/c1c(Cl)cccc1Cl | -12.3%
